Tests used:
Assay in all cases: PBM binding z-score (relative to random genomic background probes); higher = stronger binding; sequences stand for … in GC…GCGATTGACAGCGTAGAATGAAGG
[1] = system: FXR:RXRa (NR concentration 270 nM, RXRa partner concentration 90 nM)
Summary of the method: (§1)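 Custom Agilent 4×180K protein-binding microarrays carried double-stranded probes, each with a 34-nt variable region. These regions held direct-repeat seeds, single-nucleotide variants, half-site ablations and random human genomic background sequences. Ligand-free nuclear receptor dimers were incubated on the arrays for 1 h, antibodies against each partner (one per run) detected binding, and scanned fluorescence was regression-normalized. Binding z-scores take the random background probes as reference.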

[2] = system: LXRa:RXRa (NR concentration 270 nM, RXRa partner concentration 90 nM)
Summary of the method: as §1

[3] = system: LXRa homodimer (NR concentration 270 nM)
Summary of the method: as §1

[4] = system: LXRb:RXRa (NR concentration 270 nM, RXRa partner concentration 90 nM)
Summary of the method: as §1

[5] = system: LXRb homodimer (NR concentration 270 nM)
Summary of the method: as §1

[6] = system: PPARa:RXRa (NR concentration 270 nM, RXRa partner concentration 90 nM)
Summary of the method: as §1

[7] = system: PPARg:RXRa (NR concentration 180 nM, RXRa partner concentration 90 nM)
Summary of the method: as §1

[8] = system: PPARg:RXRa 270nM:90nM, anti-RXR (NR concentration 270 nM, RXRa partner concentration 90 nM)
Summary of the method: as §1

[9] = system: PPARg:RXRa 30nM:10nM, anti-RXR (NR concentration 30 nM, RXRa partner concentration 10 nM)
Summary of the method: as §1

[10] = system: PPARg:RXRa 90nM:30nM, anti-RXR (NR concentration 90 nM, RXRa partner concentration 30 nM)
Summary of the method: as §1

[11] = system: PPARg:RXRa DBDmut IVT, anti-RXR (DBD mutation: RXRa K156A/R161A, NR concentration 270 nM, RXRa partner concentration 90 nM)
Summary of the method: as §1

[12] = system: PPARg:RXRa IVT, anti-PPARg (NR concentration 270 nM, RXRa partner concentration 90 nM)
Summary of the method: as §1

[13] = system: PPARg DBDmut:RXRa IVT, anti-PPARg (DBD mutation: PPARg1 K132A/R137A, NR concentration 270 nM, RXRa partner concentration 90 nM)
Summary of the method: as §1

[14] = system: PPARg DBDmut IVT, anti-PPARg (DBD mutation: PPARg1 K132A/R137A, NR concentration 270 nM)
Summary of the method: as §1

[15] = system: PPARg homodimer (NR concentration 180 nM)
Summary of the method: as §1

[16] = system: PXR:RXRa (NR concentration 270 nM, RXRa partner concentration 90 nM)
Summary of the method: as §1

[17] = system: PXR homodimer (NR concentration 270 nM)
Summary of the method: as §1

[18] = system: RARa:RXR (NR concentration 270 nM, RXRa partner concentration 90 nM)
Summary of the method: as §1

[19] = system: RARa homodimer (NR concentration 270 nM)
Summary of the method: as §1

[20] = system: RARb:RXRa (NR concentration 270 nM, RXRa partner concentration 90 nM)
Summary of the method: as §1

Sequence	PBM binding z-score [1]	PBM binding z-score [2]	PBM binding z-score [3]	PBM binding z-score [4]	PBM binding z-score [5]	PBM binding z-score [6]	PBM binding z-score [7]	PBM binding z-score [8]	PBM binding z-score [9]	PBM binding z-score [10]	PBM binding z-score [11]	PBM binding z-score [12]	PBM binding z-score [13]	PBM binding z-score [14]	PBM binding z-score [15]	PBM binding z-score [16]	PBM binding z-score [17]	PBM binding z-score [18]	PBM binding z-score [19]	PBM binding z-score [20]
CAAATTAGGTCAAGGTCAAAGTCGGTTTGTGCCA	6.89	5.96	4.73	4.86	2.29	6.17	9.22	8.16	6.73	8.31	8.62	8.52	4.74	1.94	5.8	5.5	3.06	5.77	4.26	5.2
ATATGTAGGTTACATCCCGGTCATTCAGGCTATG	1.09	3.77	3.88	1.83	1.18	3.66	4.96	4.25	1.8	3.35	7.52	7.38	2.01	2.46	1.78	1.39	0.762	1.6	0.487	1.99
TCATATAGGTAAACGCTAGGTGAAAGTCCGATCT	1.11	0.968	0.15	0.833	-0.0724	1.7	1.29	2.43	3.95	3.34	4.49	3.57	1.38	1.29	0.646	0.584	0.4	1.13	0.619	0.474
CGAACTGGGTCATTGACAGGACAGTGAATAGTAA	3.16	1.97	0.288	1.86	-0.438	4.39	6.77	5.84	2.72	5.44	7.7	7.88	1.06	1.35	0.71	1.41	0.347	2.18	0.276	2.92
CCTGCTAGGTCGTGGTCAGCTAATCTACAGTATG	0.204	0.138	-0.589	0.0814	-0.563	0.699	-0.0367	0.111	-0.191	0.0176	1.33	0.742	-0.546	-0.828	0.0786	0.00895	-0.22	0.444	-0.694	1.71
TAGCTTAGGTCATGCGGGCCAGTATAGTGTCGGC	4.63	3.38	0.514	1.93	0.519	3.57	1.32	1.95	0.0747	0.973	1.52	1.65	1.35	0.321	1.44	1.85	-0.011	2.73	-0.0276	3.87
TGAATCAGGTTATAAGATCAGGGAACGTTGCAAA	0.101	0.162	-0.396	0.0988	-0.425	0.709	0.475	0.863	0.155	0.477	0.57	1.03	1.01	0.775	2.15e-05	-0.146	-0.197	-0.101	0.428	0.25
ACTATTAGTTGACTTAGGGCATCCGATACGACGC	-0.0291	0.0994	0.216	-0.154	0.3	-0.203	0.827	0.149	0.353	0.396	0.311	0.614	1.03	0.574	0.0693	0.114	0.228	0.0202	0.624	0.643
ATATGTAGTTTACATCCGGGTCATTCAGGCTATG	1.49	2.34	1.08	2.31	1.04	2.59	1.19	1.19	0.609	1.53	1.36	2.27	1.09	1.65	1.01	2.91	3.16	2.85	0.262	1.51
TTACCAAGATGAAGGTCGTTGATCCCTCTGTAGA	1.47	1.91	-0.0555	1.48	-0.663	1.33	0.406	1.7	1.5	1.72	0.471	0.0475	0.286	0.663	0.704	1.15	-0.0787	1.18	0.48	0.617
TATTGTAGATCAACAGGAGGTTAAGAAAGATCGA	0.217	1.55	0.577	1.03	0.546	1.46	0.641	0.531	0.596	0.68	0.634	1.7	1.31	1.13	0.72	0.93	0.0451	0.904	0.431	0.665
TCTCGGAGGACACGAATGTCAGAGCTTTCCAGAG	0.579	-0.0398	-0.547	-0.175	-0.958	0.22	-0.0172	0.69	1.96	1.29	1.02	-0.236	-0.725	-1.02	-0.998	-0.181	-0.893	-0.129	-0.458	1.47
ACTATTAGTTGAGACGAGGGCATCCGATAGGTTG	0.433	-0.0452	0.0875	-0.216	0.112	0.0329	0.689	-0.118	0.0451	0.0642	0.0561	-0.111	1.09	0.274	-0.612	1.7	0.926	0.817	0.577	0.742
CGAACTACGTCAGAACAGGACAGTGAAGGATGAT	-0.457	-0.582	-0.294	-1.05	-0.438	-0.716	0.632	-0.752	-0.147	-0.37	-0.549	-0.508	0.627	0.733	0.0908	-0.524	-0.0465	-0.592	-0.0605	-0.283
